Measured values reported in the supplement of paper PMC3342239.
Structures can show the parent of a compound that is named as a salt.

Test system: Saccharomyces cerevisiae
Experiment: fraction of cells in G1 phase (DNA content, flow cytometry); higher = more cells with unreplicated DNA (G1 delay)
Settings: temperature: 30 C, YPD
Outline: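 S. cerevisiae grown in YPD at 30°C was exposed to library drugs. In one setup, overnight sensitized JTY2953 cultures were diluted 1∶200, given a final 20 µg/ml and fixed after 6–7 h, while other runs dosed dividing JTY2953 with fixation 6 h later or BY4741 with fixation 4.33 h later. Cells were ethanol-fixed, stained with SYTOX Green and analysed by flow cytometry at 10,000 events. The G1 fraction is the area of the Dean-Jett-Fox G1 peak divided by the summed G1 and G2/M areas.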

[1] = JTY2953 pdr5 snq2 (sensitized), drug added to: cultures diluted from stationary phase, 6-7 h
[2] = BY4741 PDR5+ SNQ2+, drug added to: actively dividing cells, 4.33 h
[3] = JTY2953 pdr5 snq2 (sensitized), drug added to: actively dividing cells, 6 h

Nc1nnc(-c2cccc(Cl)c2Cl)c(N)n1 [Lamotrigine] (78.0958 µM)
fraction of cells in G1 phase [1]: 0.493

COC(=O)c1ccc(=O)c2nc3c(=CO)c(O)cc(=O)c3[nH]c12 [Lomofungin] (63.6422 µM)
fraction of cells in G1 phase [1]: 0.495

CCOC(=O)[C@H](CCc1ccccc1)N[C@@H](C)C(=O)N1[C@H](C(=O)O)C[C@@H]2CCC[C@@H]21 [Ramipril] (48.0167 µM)
fraction of cells in G1 phase [1]: 0.482

CO[C@H](C(=O)[C@@H](O)[C@@H](C)O)[C@@H]1Cc2cc3cc(O[C@H]4C[C@@H](O[C@H]5C[C@@H](O)[C@H](O)[C@@H](C)O5)[C@H](O)[C@@H](C)O4)c(C)c(O)c3c(O)c2C(=O)[C@H]1O[C@H]1C[C@@H](O[C@H]2C[C@@H](O[C@H]3C[C@](C)(O)[C@H](O)[C@@H](C)O3)[C@@H](O)[C@@H](C)O2)[C@H](O)[C@@H](C)O1 [Plicamycin] (18.4303 µM)
fraction of cells in G1 phase [1]: 0.513

CC[C@H](C)C(=O)O[C@H]1C[C@H](O)C=C2C=C[C@H](C)[C@H](CC[C@@H]3C[C@@H](O)CC(=O)O3)[C@H]21 [Pravastatin lactone] (49.1976 µM)
fraction of cells in G1 phase [1]: 0.451

CN(C)CCCOc1nn(Cc2ccccc2)c2ccccc12 [Benzydamine] (64.6382 µM)
fraction of cells in G1 phase [1]: 0.48

CC#C[C@]1(O)CC[C@H]2[C@@H]3CCC4=CC(=O)CCC4=C3[C@@H](c3ccc(N(C)C)cc3)C[C@@]21C [Mifepristone] (46.5541 µM)
fraction of cells in G1 phase [1]: 0.469

Nc1nc2c(ncn2COCCO)c(=O)[nH]1 [Acycloguanosine] (88.8066 µM)
fraction of cells in G1 phase [1]: 0.472

Nc1cc(-c2ccncc2)c[nH]c1=O [Amrinone] (106.838 µM)
fraction of cells in G1 phase [1]: 0.474

CCn1cc(C(=O)O)c(=O)c2cc(F)c(N3CCNC(C)C3)c(F)c21 (stereo not drawn) [Lomefloxacin HCl] (56.9223 µM)
fraction of cells in G1 phase [1]: 0.489

COC(=O)N[C@H](C(=O)N[C@@H](Cc1ccccc1)[C@@H](O)CN(Cc1ccc(-c2ccccn2)cc1)NC(=O)[C@@H](NC(=O)OC)C(C)(C)C)C(C)(C)C [Atazanavir] (28.3739 µM)
fraction of cells in G1 phase [1]: 0.525

Nc1ccc(O)c(C(=O)O)c1 [5-aminosalicylic acid] (130.601 µM)
fraction of cells in G1 phase [1]: 0.48

Cn1c(NCCN(CCO)CCCc2ccc([N+](=O)[O-])cc2)cc(=O)n(C)c1=O [Nifekalant HCl] (49.327 µM)
fraction of cells in G1 phase [1]: 0.479

CN1CCC(=C2c3ccccc3C=Cc3ccccc32)CC1 [Cyproheptadine] (69.5874 µM)
fraction of cells in G1 phase [1]: 0.426

NS(=O)(=O)Cc1noc2ccccc12 [Zonisamide] (94.238 µM)
fraction of cells in G1 phase [1]: 0.51

CC(CN1c2ccccc2Sc2ccccc21)N(C)C (stereo not drawn) [Promethazine HCl] (70.317 µM)
fraction of cells in G1 phase [2]: 0.437
fraction of cells in G1 phase [1]: 0.204

CCC(C)(C)C(=O)O[C@H]1C[C@@H](C)C=C2C=C[C@H](C)[C@H](CC[C@@H]3C[C@@H](O)CC(=O)O3)[C@H]21 [Simvastatin] (47.7808 µM)
fraction of cells in G1 phase [3]: 0.354
fraction of cells in G1 phase [1]: 0.879

CN(C)CCCN1c2ccccc2Sc2ccc(Cl)cc21 [Chlorpromazine HCl] (62.7212 µM)
fraction of cells in G1 phase [2]: 0.373
fraction of cells in G1 phase [1]: 0.278

CC/C(=C(\c1ccccc1)c1ccc(OCCN(C)C)cc1)c1ccccc1 [Tamoxifen citrate] (53.8319 µM)
fraction of cells in G1 phase [3]: 0.385
fraction of cells in G1 phase [1]: 0.896

Fc1ccc([C@@H]2CCNC[C@H]2COc2ccc3c(c2)OCO3)cc1 [Paroxetine HCl] (60.7211 µM)
fraction of cells in G1 phase [2]: 0.468
fraction of cells in G1 phase [1]: 0.387

CCCCCCCCCCCCCCCCOP(=O)([O-])OCC[N+](C)(C)C [Miltefosine] (49.0703 µM)
fraction of cells in G1 phase [3]: 0.596
fraction of cells in G1 phase [1]: 0.858

NC1CCN(c2c(F)cc3c(=O)c(C(=O)O)cn(C4CC4)c3c2Cl)C1 (stereo not drawn) [Clinafloxacin HCl] (54.6755 µM)
fraction of cells in G1 phase [2]: 0.359
fraction of cells in G1 phase [1]: 0.254

CCC(C)(C)c1ccc(CC(C)CN2C[C@@H](C)O[C@@H](C)C2)cc1 (stereo partly drawn) [Amorolfine] (62.9883 µM)
fraction of cells in G1 phase [3]: 0.367
fraction of cells in G1 phase [1]: 0.841

Clc1ccc(Nc2nnc(Cc3ccncc3)c3ccccc23)cc1 [Vatalanib] (57.6664 µM)
fraction of cells in G1 phase [3]: 0.691
fraction of cells in G1 phase [1]: 0.699

CC(=O)N1CCN(c2ccc(OCC3COC(Cn4ccnc4)(c4ccc(Cl)cc4Cl)O3)cc2)CC1 (stereo not drawn) [Ketoconazole] (37.6334 µM)
fraction of cells in G1 phase [2]: 0.507
fraction of cells in G1 phase [3]: 0.84
fraction of cells in G1 phase [1]: 0.747

C[C@@H]1CN(c2c(F)c(N)c3c(=O)c(C(=O)O)cn(C4CC4)c3c2F)C[C@H](C)N1 [Sparfloxacin] (50.9672 µM)
fraction of cells in G1 phase [2]: 0.46
fraction of cells in G1 phase [1]: 0.366
